88 molecules from PubChem BioAssay AID485290 (National Center for Advancing Translational Sciences (NCATS), 2010) can be followed below.

The whole screen tested about 350,000 compounds, of which about 990 (0.28%) were called active. Another 2% or so got no clear call; they are omitted. Shown is part of a subset that was picked to be rich in actives. Values without a mark were called inactive. The call rests on the fitted dose curve; in most records, active means well fitted inhibition curve with a large enough effect; inconclusive means small, poorly fitted or top-dose-only effect; inactive means no such curve, though single readings can be large or run the other way.
On the % scale 0 is the no-effect control and ±100 the full control effect; potency means the concentration at half of the fitted maximal effect.

The target in the assay is Tyrosyl-DNA phosphodiesterase 1 (Homo sapiens) (UniProt Q9NUW8). Description: qHTS Assay for Inhibitors of Tyrosyl-DNA Phosphodiesterase (TDP1). Further: nearly all actives have a fitted effect of over 40% in size. The settings on record: recombinant TDP1, AlphaScreen DNA substrate cleavage; series mostly up to 130 µM; activity change, negative = inhibition: at the top concentration. In short, it runs like this: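 Compounds were preincubated with Tdp1 (1 nM final) for 15 min at room temperature before substrate (15 nM final) started a 5 min reaction; beads (10 ug/ml final) were then added for 10 min before AlphaScreen detection.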
Tyrosyl-DNA phosphodiesterase 1 (Homo sapiens), sequence (Q9NUW8 whole entry, looked up): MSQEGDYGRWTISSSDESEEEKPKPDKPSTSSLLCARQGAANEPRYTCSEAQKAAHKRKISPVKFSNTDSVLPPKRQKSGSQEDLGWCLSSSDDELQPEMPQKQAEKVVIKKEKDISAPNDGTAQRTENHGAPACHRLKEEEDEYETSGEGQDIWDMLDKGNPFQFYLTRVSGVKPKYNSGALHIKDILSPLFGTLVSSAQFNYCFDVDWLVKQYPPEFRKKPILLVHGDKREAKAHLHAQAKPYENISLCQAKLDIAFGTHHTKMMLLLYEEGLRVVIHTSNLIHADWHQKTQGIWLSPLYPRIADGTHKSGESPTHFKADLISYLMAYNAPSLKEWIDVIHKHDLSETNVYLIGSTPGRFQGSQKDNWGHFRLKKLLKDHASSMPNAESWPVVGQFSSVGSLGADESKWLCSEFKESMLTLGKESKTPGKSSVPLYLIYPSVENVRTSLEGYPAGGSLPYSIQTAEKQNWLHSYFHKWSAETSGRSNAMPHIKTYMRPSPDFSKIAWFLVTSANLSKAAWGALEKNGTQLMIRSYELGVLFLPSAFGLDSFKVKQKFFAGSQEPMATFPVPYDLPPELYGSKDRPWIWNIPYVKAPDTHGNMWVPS
A general note: Quantitative high-throughput screening tests each substance at several concentrations.
Consider `Cc1ccc(Cl)cc1NC(=O)C(C)n1nnc2sc(-c3ccccc3)cc2c1=O` (stereo not drawn), for which the “activity change, negative = inhibition” value was 2.33%.

On to `COc1ccc(C(=O)N(Cc2ccccc2)Cc2ccc(OC)c(COc3ccc(NC(C)=O)cc3)c2)c(O)c1`, for which the “activity change, negative = inhibition” value is -3.45%.

Turning to `Cc1ccc(NC(=O)CSc2nc(CSc3ccc(C)cc3)cc(=O)[nH]2)cc1`, the “activity change, negative = inhibition” value is 0%.

`Oc1ccc(Cl)cc1C1C=C(c2ccc3c(c2)OCO3)NC(c2ccc(F)c(Br)c2)N1` (stereo not drawn): the “activity change, negative = inhibition” value is 1.96%.

On to `Cc1noc(C)c1-c1ccc2ncnc(NCc3ccc(F)c(F)c3)c2c1`, for which the “activity change, negative = inhibition” value is 0.294%.

For `COc1ccc(NC(=O)CSc2nc3ccccc3[nH]2)cc1`, the “activity change, negative = inhibition” value was 1.95%.

Consider `CC(Nc1ncnc2ccc(-c3ccc4c(c3)OCO4)cc12)c1ccco1` (stereo not drawn), for which the “activity change, negative = inhibition” value was 5.01%.

In the case of `CC(=O)NC(c1cccs1)c1cc(Cl)c2cccnc2c1O` (stereo not drawn), the “activity change, negative = inhibition” value was 0.553%.

For `CCOC(=O)N1CCc2c(sc(NCc3cccc(F)c3)c2C(=O)Nc2ccccc2OCC)C1`, the “activity change, negative = inhibition” value is 6.63%.

In the case of `CCCOc1ccc(NC(=O)CC2C(=O)N(c3ccccc3)C(=O)N2Cc2ccco2)cc1` (stereo not drawn), the “activity change, negative = inhibition” value was 8.45%.

Consider `CCOC(=O)C1=NOC(Cn2cc(C(C)=O)c(=O)[nH]c2=O)C1` (stereo not drawn), for which the “activity change, negative = inhibition” value was 1.27%.

As for `COc1ccccc1NC(=O)C(=O)c1cc(C)n(-c2ccccc2F)c1C`, the “activity change, negative = inhibition” value is 0%.

On to `Cc1ccc(S(=O)(=O)NC(N)=NCCC[C@@H](NC(=O)CNC(=O)c2ccccc2)C(=O)Nc2cc(C(F)(F)F)ccc2Cl)cc1`, for which the “activity change, negative = inhibition” value is -0.119%.

Take `CCOC(=O)C1=NO[C@@]2(C=C(Br)C(=O)[C@H]3O[C@H]32)C1`: the Potency was 8.91 µM (active).

Take `C=CC(COCc1ccccc1)N(Cc1ccccc1)S(=O)(=O)c1ccccc1Br` (stereo not drawn): the “activity change, negative = inhibition” value was -12.1%.

Consider `CN(CCOc1ccccc1)C(=O)c1cc(COc2c(F)cccc2F)on1`, for which the “activity change, negative = inhibition” value was -0.184%.

Regarding `O=C(O)CSc1ccc(S(=O)(=O)N2CCCC2)cn1`, the “activity change, negative = inhibition” value was -0.365% [at 56.1 µM].

As to `Cc1ccccc1NC(=O)CSc1nc2ccc(Nc3nc(N4CCOCC4)nc(N4CCOCC4)n3)cc2s1`, the “activity change, negative = inhibition” value is 2.22%.

Take `O=C(CCC1CCCN(C(=O)Cc2ccc(F)cc2)C1)N1CCN(c2ccccn2)CC1` (stereo not drawn): the “activity change, negative = inhibition” value is 0%.

Regarding `CC1CC(C)CN(c2oc(-c3ccc(OCc4ccc(Cl)cc4)cc3)nc2C#N)C1` (stereo not drawn), the “activity change, negative = inhibition” value was 5.48%.

In the case of `Cc1ccc2nc(-c3ccc(O)cc3)c(Nc3ccc4c(c3)OCO4)n2c1`, the “activity change, negative = inhibition” value was 6.98%.

On to `CCC(=O)Nc1cccc(-c2nc3cc(C)ccc3o2)c1`, for which the “activity change, negative = inhibition” value is 5.69%.

For the molecule `COC(=O)c1ccc(NC(=O)CCc2c(C)nn(-c3ccc(N4CCCC4)nn3)c2C)cc1`, the “activity change, negative = inhibition” value is 4.54%.

On to `Cc1ccc(NC(=O)CCCn2c(=O)c3cccn3c3ccccc32)cc1Cl`, for which the “activity change, negative = inhibition” value was 5.2%.

For the molecule `O=C(NCCCO)C(=O)Nc1c2c(nn1-c1ccccc1)CSC2`, the “activity change, negative = inhibition” value was 7.79%.

`COc1cc(F)c(S(=O)(=O)N2CCCN(S(=O)(=O)c3ccc(N)cc3)CC2)c(F)c1`: the “activity change, negative = inhibition” value was 2.59%.

For `CCc1ccc(CNC(=O)CCc2nc(-c3cccs3)no2)cc1`, the “activity change, negative = inhibition” value was 1.31%.

With `COc1ccc(NC(=O)c2sc3nc[nH]c(=O)c3c2C)cc1`, the “activity change, negative = inhibition” value was 5.5%.

With `O=C(CNC(=O)c1ccc(Cl)c(C(F)(F)F)c1)OC(C(=O)Nc1cc(C(F)(F)F)ccc1Cl)c1ccccc1` (stereo not drawn), the “activity change, negative = inhibition” value is -0.621%.

On to `COc1ccc(Cc2nc3ccc(C(=O)NCc4ccccc4Cl)cc3o2)cc1`, for which the “activity change, negative = inhibition” value is 2.96%.

Turning to `Cc1ccc(Nc2nc(N)nc(CN3CCN(Cc4ccccc4)CC3)n2)cc1Cl`, the “activity change, negative = inhibition” value was 6.79%.

Turning to `CCOCN(C(=O)Cn1c(C(C)O)nc2ccccc21)c1c(C)cccc1CC` (stereo not drawn), the Potency is 89.1 µM (active).

As for `Cc1ccnc2nc(C(=O)Nc3nnc(-c4ccccc4)o3)nn12`, the Potency is 50.1 µM (active).

`CC(C)COC(=O)c1ccc(NC(=O)C2C3C=CC(C3)C2C(=O)O)cc1` (stereo not drawn): the “activity change, negative = inhibition” value was 0.957%.

For the molecule `CC(O)c1nc2ccccc2n1Cc1ccc([N+](=O)[O-])cc1` (stereo not drawn), the “activity change, negative = inhibition” value was 0%.

Regarding `CCOc1cccc(C(=O)Nc2nnc(S(=O)(=O)N(C)c3ccc(C)cc3)s2)c1`, the “activity change, negative = inhibition” value is 0%.

On to `Oc1ccc(Cl)cc1C1C=C(c2ccc3c(c2)OCO3)NC(c2c(F)cccc2Cl)N1` (stereo not drawn), for which the “activity change, negative = inhibition” value is 3.95%.

Turning to `CC(=O)Nc1cccc(NC(=O)CSc2nccn2Cc2ccc3c(c2)OCO3)c1`, the “activity change, negative = inhibition” value was 11%.

`COc1ccc(Nc2cc(C(=O)NCCCN(C)c3ccccc3)c3ccccc3n2)c(OC)c1`: the “activity change, negative = inhibition” value is 5.69%.

As for `C=CCCN(C(Cc1ccccc1)C(=O)OC)S(=O)(=O)c1cc(Br)ccc1Br` (stereo not drawn), the “activity change, negative = inhibition” value was -9.71%.

In the case of `O=S1(=O)N=C(Oc2cccc(Br)c2)c2ccccc21`, the “activity change, negative = inhibition” value was 1.26%.

As to `CC1(C)CCc2cc(S(=O)(=O)N3CCN(c4nc(-c5cccs5)nc5ccccc45)CC3)ccc2O1`, the “activity change, negative = inhibition” value was 1.18%.

Take `COc1ccc(CCNc2ncnc3c2cnn3-c2ccc(C)cc2)cc1`: the “activity change, negative = inhibition” value is 2.6%.

On to `Cc1ccc(CCNC(=O)c2ccc(CS(=O)(=O)Cc3cccc(C)c3)o2)cc1`, for which the “activity change, negative = inhibition” value was 5.2%.

As for `CCOC(=O)c1ccc(NC(=O)c2c(NCc3cccc(OC)c3)sc3c2CCC3)cc1`, the Potency result is “inactive”.

In the case of `Cc1cc(CN(C)C(=O)c2cc(COc3ccc(C)c(C)c3)on2)n[nH]1`, the “activity change, negative = inhibition” value was 4.51%.

As to `CCN1CCN(C(c2ccc(C)cc2)c2c(O)cc(C)n(Cc3ccco3)c2=O)CC1` (stereo not drawn), the “activity change, negative = inhibition” value is 5.41%.

For the molecule `C=CC1=C(C(=O)O)N2C(=O)[C@@H](NC(=O)/C(=N\OCC(=O)O)c3csc(N)n3)[C@H]2SC1`, the Potency was 14.1 µM (active).

`COc1cccc(C(=O)NC2CCN(C#N)CC2)c1`: the “activity change, negative = inhibition” value was 1.27%.

On to `O=C(NCc1nnc(C(=O)Nc2ccc(C(F)(F)F)cc2Cl)o1)c1ccccc1`, for which the “activity change, negative = inhibition” value was -0.245%.

Turning to `CN(C)c1ccc(C(=O)NCC(=O)OC(C(=O)Nc2cc(C(F)(F)F)ccc2Cl)c2ccccc2)cc1` (stereo not drawn), the “activity change, negative = inhibition” value is -8.84%.

`CCOC(=O)C1=C(C)N=C2c3ccccc3C(=O)C2C1c1ccc(Br)cc1` (stereo not drawn): the “activity change, negative = inhibition” value is 5.56%.

Consider `CCC1(C)CC(=O)c2c(ccc3oc(C(=O)Nc4ccc(C(C)=O)cc4)c(C)c23)O1` (stereo not drawn), for which the “activity change, negative = inhibition” value is 5.06%.

For the molecule `O=C(NCc1ccc2c(c1)CCN2C(=O)c1ccccc1)Nc1cc(F)ccc1F`, the “activity change, negative = inhibition” value is 8.11%.

Consider `Cc1ccc(C(=O)COC(=O)C(Cc2c[nH]c3ccccc23)NC(=O)c2ccc(Br)cc2)cc1` (stereo not drawn), for which the “activity change, negative = inhibition” value was 0.948%.

For `COc1ccc(OC)c(CNC(=O)CCc2nc(-c3cccs3)no2)c1`, the “activity change, negative = inhibition” value is 0%.

Turning to `CC(C)NC(=O)C(=O)N/N=C/c1ccco1`, the “activity change, negative = inhibition” value is -10.5%.

On to `OCCNc1ncnc2oc(-c3ccco3)c(-c3ccco3)c12`, for which the “activity change, negative = inhibition” value was 0.0157%.

On to `CN(C)C(CNC(=O)c1ccc(OCc2cn3ccccc3n2)cc1)c1ccco1` (stereo not drawn), for which the Potency was 14.1 µM (active).

With `CNS(=O)(=O)c1cccc(C(=O)OCC(=O)N2c3ccccc3NC(=O)C2(C)C)c1`, the Potency is 31.6 µM (active).

As to `C=CCCN(Cc1ccccc1)S(=O)(=O)c1ccccc1Br`, the Potency was 39.8 µM (active).

On to `O=C(Cc1ccc([N+](=O)[O-])cc1)N/N=C/c1ccco1`, for which the “activity change, negative = inhibition” value was 0%.

With `O=C(O)c1ccc2c(c1)N(Cc1ccc(F)cc1)C(=O)c1ccccc1S2=O` (stereo not drawn), the “activity change, negative = inhibition” value is 2.6%.

For `CCc1cccc(C)c1N(C(=O)Cn1c(CO)nc2ccccc21)C(C)COC` (stereo not drawn), the “activity change, negative = inhibition” value was 4.37%.

As to `COC(=O)c1cc(NC(=O)C2C3C=CC(C3)C2C(=O)O)cc(C(=O)OC)c1` (stereo not drawn), the “activity change, negative = inhibition” value was 5.21%.

As for `O=C(CCC1CCCN(C(=O)c2ccc(F)c(F)c2)C1)N1CCN(c2ccccn2)CC1` (stereo not drawn), the “activity change, negative = inhibition” value was 2.69%.

For `O=c1[nH]c(=S)[nH]c2[nH]c(=S)[nH]c12`, the Potency is 8.91 µM (active).

For the molecule `CCCCNC(=O)Cn1c(SCc2cccc(Cl)c2)nc2ccncc21`, the “activity change, negative = inhibition” value was 0.301%.

For the molecule `CCCCCCC1(C)NC(c2ccc3c(c2)OCO3)=CC(c2ccccc2O)N1` (stereo not drawn), the “activity change, negative = inhibition” value is 1.74%.

For `O=C(Nc1cccc2cccnc12)C(F)(F)F`, the “activity change, negative = inhibition” value is -5.28%.

`CCCS(=O)(=O)Nc1cccc(-c2cn3ccsc3n2)c1`: the “activity change, negative = inhibition” value was 5.41%.

On to `O=C1c2ccccc2C(=O)N1c1ccc(S(=O)(=O)N2CCOCC2)c2ccccc12`, for which the “activity change, negative = inhibition” value was 2.45%.

As for `COc1ccc(S(=O)(=O)Nc2cccc3cccnc23)c(N)c1`, the “activity change, negative = inhibition” value is 2.13%.

Regarding `Oc1ccc(Br)cc1C1C=C(c2ccc3c(c2)OCO3)NC(c2ccc(Cl)cc2)N1` (stereo not drawn), the “activity change, negative = inhibition” value was 2.78%.

Consider `Cc1cc(/C=C2\SC(=Nc3ccc(N4CCOCC4)cc3)N(C)C2=O)c(C)n1-c1cccnc1`, for which the Potency result is “inactive”.

For `O=C(CCNC(=O)c1ccccc1)NN=Cc1ccc(Br)o1`, the Potency is 14.1 µM (active).

For the molecule `O=C(O)CCC(=O)N(Cc1cccs1)Cc1cccs1`, the Potency is 70.8 µM (active).

Take `COc1ccc(C2Nc3ccccc3C(=O)N2Cc2ccco2)cc1COc1cccc(NC(C)=O)c1` (stereo not drawn): the “activity change, negative = inhibition” value was -0.885%.

Regarding `Cc1nnc(SCC(=O)Nc2ccc(S(=O)(=O)Nc3ccc(Cl)nn3)cc2)s1`, the Potency is 39.8 µM (active).

With `C=Cc1ccc(C(=O)N2CCCC(CCC(=O)N3CCN(c4ccccn4)CC3)C2)cc1` (stereo not drawn), the Potency is 1.26 µM (active).

As for `Cc1cccc(N2CCN(S(=O)(=O)c3ccc4[nH]c(=O)c(=O)[nH]c4c3)CC2C)c1` (stereo not drawn), the Potency is 35.5 µM (active).

Regarding `Cc1cc(C)c(C#N)c(N2CCC(C(N)=O)CC2)n1`, the “activity change, negative = inhibition” value is 2.35%.

Consider `CO[C@@]12[C@@H](COC(N)=O)C3=C(C(=O)C(C)=C(N)C3=O)N1C[C@@H]1N[C@@H]12`, for which the Potency was 35.5 µM (active).

As for `O=[N+]([O-])c1ccc(S(=O)(=O)N2CCN(c3nc(-c4ccccc4)nc4ccccc34)CC2)cc1`, the “activity change, negative = inhibition” value is 2.79%.

As for `Cc1cccc(N2CCN(C(=O)c3ccc4c(c3)CCN4S(=O)(=O)c3ccccc3)CC2)c1C`, the “activity change, negative = inhibition” value was 6.98%.

Regarding `Cc1cccc(N2CCN(c3ccc(C(=O)O)cc3NC(=O)c3ccccc3F)CC2C)c1` (stereo not drawn), the “activity change, negative = inhibition” value is -2.63%.

As to `CCN1CCN(c2cc(C)c3cc(NC(=O)c4cc(Cl)ccc4OC)ccc3n2)CC1`, the “activity change, negative = inhibition” value is 5.88%.

Regarding `Cn1c(COc2ccccc2C(C)(C)C)nc2ccccc21`, the “activity change, negative = inhibition” value was 0%.
